Measurements from PubChem BioAssay (EPA / NIEHS).
Inconclusive results are not listed. The source made the active and inactive calls. How the source made its calls, unless noted: active means hit-call score of the fitted dose curve at least 0.9, where 1 is the maximum; inactive means score below 0.9.

Columns and labels:
[1] = BSK_3C_VCAM1: BioMAP Diversity Plus: 3C Assay for Vascular cell adhesion molecule 1 (VCAM1) Biomarker Activity (AID 2282999); conditions: BioMAP 3C HUVEC, VCAM1 ELISA, cytokine-stimulated; actives raise or lower the signal
Procedure, shortened: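 Endothelial cells from human umbilical vein are treated with test chemical. At 24 h, VCAM-1 is measured by ELISA, and responses in either direction are fitted relative to DMSO.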

[2] = BSK_4H_Eotaxin3: BioMAP Diversity Plus: 4H Assay for Eotaxin 3 Biomarker Activity (AID 2283000); conditions: primary human endothelial cells (HUVEC); actives raise or lower the signal
Procedure, shortened: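 Human umbilical vein endothelial cells (BSK_4H system) dosed with test chemical; Eotaxin-3 (CCL26) measured by ELISA 24 h after dosing. Bidirectional curve fitting relative to DMSO negative control as baseline.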

[3] = read-out: Intercellular Adhesion Molecule 1 (ICAM1), ICAM1 (gene 3383); experiment: BSK_3C_ICAM1: BioMAP Diversity Plus: 3C Assay for Intercellular Adhesion Molecule 1 (ICAM1) Biomarker Activity (AID 2283003); conditions: primary human endothelial cells (HUVEC); actives raise or lower the signal
Procedure, shortened: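 ICAM-1 levels measured by ELISA after HUVEC cultures in the 3C system had been dosed for 24 h. Gain or loss of signal relative to DMSO was fitted in both directions.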

[4] = target: human Retinoic Acid Receptor beta (RARb), RARB (gene 5915) (UniProt P10826); experiment: ATG_RARb_TRANS: Attagene TRANS-FACTORIAL HepG2 Assay for human Retinoic Acid Receptor beta (AID 2283004; active means hit-call score of the fitted dose curve at least 0.9, where 1 is the maximum)
human Retinoic Acid Receptor beta (RARb), RARB (gene 5915), sequence (P10826 whole entry, looked up, the tested form may be a part): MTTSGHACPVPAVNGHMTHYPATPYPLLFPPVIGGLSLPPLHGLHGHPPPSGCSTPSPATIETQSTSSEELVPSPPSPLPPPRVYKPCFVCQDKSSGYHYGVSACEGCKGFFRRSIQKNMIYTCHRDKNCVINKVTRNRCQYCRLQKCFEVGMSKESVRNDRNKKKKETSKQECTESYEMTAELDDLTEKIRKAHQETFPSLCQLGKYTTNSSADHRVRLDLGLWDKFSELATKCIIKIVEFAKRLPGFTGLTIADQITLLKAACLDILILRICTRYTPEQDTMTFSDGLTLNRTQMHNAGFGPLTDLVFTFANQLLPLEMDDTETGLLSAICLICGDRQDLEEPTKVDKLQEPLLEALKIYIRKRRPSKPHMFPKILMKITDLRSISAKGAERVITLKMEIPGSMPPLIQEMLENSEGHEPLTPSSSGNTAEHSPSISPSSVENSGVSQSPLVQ
Procedure, shortened: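 Induction of reporter mRNA from a chimeric RARb-Gal4 construct was measured by RT-PCR, FAM labelling, HpaI digestion and capillary electrophoresis. Measurements followed 24 h compound treatment of transiently transfected human HepG2 liver cells, with DMSO as baseline.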

[5] = target: Retinoic acid receptor alpha (Homo sapiens) (UniProt P10276); experiment: ATG_RARa_TRANS: Attagene TRANS-FACTORIAL HepG2 Assay for human Retinoic Acid Receptor alpha (RARa) (AID 2283005; active means hit-call score of the fitted dose curve at least 0.9, where 1 is the maximum)
Retinoic acid receptor alpha (Homo sapiens), sequence (P10276 whole entry, looked up, the tested form may be a part): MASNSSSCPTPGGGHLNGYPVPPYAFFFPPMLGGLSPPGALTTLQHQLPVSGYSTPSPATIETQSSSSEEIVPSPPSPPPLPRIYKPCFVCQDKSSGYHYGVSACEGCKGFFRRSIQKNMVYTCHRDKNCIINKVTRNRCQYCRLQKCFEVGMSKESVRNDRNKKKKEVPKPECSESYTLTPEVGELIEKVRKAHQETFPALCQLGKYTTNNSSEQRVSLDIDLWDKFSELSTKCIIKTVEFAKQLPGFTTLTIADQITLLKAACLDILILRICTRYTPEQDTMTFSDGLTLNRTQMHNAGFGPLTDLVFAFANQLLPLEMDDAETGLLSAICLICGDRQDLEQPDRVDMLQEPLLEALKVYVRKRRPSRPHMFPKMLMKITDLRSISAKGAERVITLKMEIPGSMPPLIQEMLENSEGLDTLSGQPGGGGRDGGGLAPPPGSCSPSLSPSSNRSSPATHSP
Procedure, shortened: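 Reporter transcripts, measured by RT-PCR with fluorescent labeling and capillary electrophoresis after 24 h dosing, reflect activity of an exogenous human RARa–GAL4 fusion in transiently transfected HepG2. Fitted for increase relative to DMSO.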

[6] = BSK_3C_Proliferation: Cell Proliferation Assessment in the BioMAP Diversity Plus: 3C Assay (AID 2283006); conditions: primary human endothelial cells (HUVEC);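 on AC50: potency may reflect either rise or fall in cell number versus DMSO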
Procedure, shortened: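 Read-out is total protein by SRB absorbance at 560 nm, taken as a proxy for relative cell number. Primary human umbilical vein endothelium cultured below confluence was dosed for 48 h, TCA-fixed and SRB-stained; curves were fitted bidirectionally versus DMSO.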

[7] = target: Peroxisome proliferator-activated receptor gamma (Homo sapiens) (UniProt P37231); experiment: ATG_PPARg_TRANS: Attagene TRANS-FACTORIAL HepG2 Assay for human Peroxisome Proliferator-activated Receptor-gamma (PPARg) (AID 2283007; active means hit-call score of the fitted dose curve at least 0.9, where 1 is the maximum)
Peroxisome proliferator-activated receptor gamma (Homo sapiens), sequence (P37231 whole entry, looked up): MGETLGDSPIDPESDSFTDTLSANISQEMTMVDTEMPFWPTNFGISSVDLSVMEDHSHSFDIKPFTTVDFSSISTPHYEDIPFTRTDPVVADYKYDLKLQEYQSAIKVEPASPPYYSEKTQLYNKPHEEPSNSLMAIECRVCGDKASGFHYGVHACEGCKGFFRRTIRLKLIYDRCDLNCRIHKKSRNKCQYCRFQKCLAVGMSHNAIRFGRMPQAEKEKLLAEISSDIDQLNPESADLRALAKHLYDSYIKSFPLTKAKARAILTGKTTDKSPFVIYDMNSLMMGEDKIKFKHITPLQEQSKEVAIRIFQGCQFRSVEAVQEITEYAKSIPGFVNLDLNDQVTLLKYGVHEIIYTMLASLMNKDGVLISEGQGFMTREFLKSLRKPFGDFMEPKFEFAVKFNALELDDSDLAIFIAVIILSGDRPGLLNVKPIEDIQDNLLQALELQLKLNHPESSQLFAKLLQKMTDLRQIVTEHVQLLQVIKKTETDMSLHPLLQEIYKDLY
Procedure, shortened: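 Multiplexed reporter transcription units in HepG2, 24 h dosing, reporter transcripts quantified by fluorescent RT-PCR and capillary electrophoresis. Increase over DMSO scored.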

[8] = target: Nuclear receptor subfamily 1 group I member 2 (Homo sapiens) (UniProt O75469); experiment: ATG_PXR_TRANS: Attagene TRANS-FACTORIAL HepG2 Assay for human Pregnane X Receptor (PXR) (AID 2283008; active means hit-call score of the fitted dose curve at least 0.9, where 1 is the maximum)
Nuclear receptor subfamily 1 group I member 2 (Homo sapiens), sequence (O75469 whole entry, looked up, the tested form may be a part): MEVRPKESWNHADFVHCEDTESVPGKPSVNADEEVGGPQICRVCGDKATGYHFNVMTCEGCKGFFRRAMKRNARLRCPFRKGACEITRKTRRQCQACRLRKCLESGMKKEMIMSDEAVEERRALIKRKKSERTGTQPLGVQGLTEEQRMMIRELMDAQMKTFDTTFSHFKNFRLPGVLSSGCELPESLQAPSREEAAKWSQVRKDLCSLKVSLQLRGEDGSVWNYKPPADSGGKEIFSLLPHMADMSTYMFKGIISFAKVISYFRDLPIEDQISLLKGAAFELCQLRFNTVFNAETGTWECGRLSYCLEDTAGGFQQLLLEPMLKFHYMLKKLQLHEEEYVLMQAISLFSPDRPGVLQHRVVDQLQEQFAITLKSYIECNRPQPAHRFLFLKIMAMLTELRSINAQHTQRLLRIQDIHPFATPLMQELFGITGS
Procedure, shortened: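 HepG2 cells transiently transfected with multiple reporter units, here a PXR-GAL4 chimera driving a GAL4-UAS reporter; 24 h compound exposure. Reporter mRNA measured by RT-PCR, FAM labelling and capillary electrophoresis; gain of signal fitted against DMSO baseline.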

[9] = target: human Retinoic Acid Receptor gamma (RARg), RARG (gene 5916) (UniProt P13631); experiment: ATG_RARg_TRANS: Attagene TRANS-FACTORIAL HepG2 Assay for human Retinoic Acid Receptor gamma (RARg) (AID 2283009; active means hit-call score of the fitted dose curve at least 0.9, where 1 is the maximum)
human Retinoic Acid Receptor gamma (RARg), RARG (gene 5916), sequence (P13631 whole entry, looked up): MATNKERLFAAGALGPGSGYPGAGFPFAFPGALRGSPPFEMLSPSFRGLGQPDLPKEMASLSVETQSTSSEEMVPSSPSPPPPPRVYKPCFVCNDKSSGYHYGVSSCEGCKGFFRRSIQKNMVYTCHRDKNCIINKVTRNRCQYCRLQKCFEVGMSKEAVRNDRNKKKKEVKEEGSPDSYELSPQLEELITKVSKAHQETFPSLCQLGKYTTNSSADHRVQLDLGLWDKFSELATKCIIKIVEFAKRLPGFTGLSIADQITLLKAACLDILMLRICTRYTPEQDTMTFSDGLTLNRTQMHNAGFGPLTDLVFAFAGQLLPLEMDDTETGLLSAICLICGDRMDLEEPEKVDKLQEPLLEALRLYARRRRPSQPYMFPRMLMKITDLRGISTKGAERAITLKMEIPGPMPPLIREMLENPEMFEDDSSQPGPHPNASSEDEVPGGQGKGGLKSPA
Procedure, shortened: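 Transient transfection of HepG2 with multi-reporter constructs, then 24 h chemical treatment. Total RNA isolated, reverse-transcribed, PCR-amplified, fluorescently labelled and resolved by capillary electrophoresis; activity scored as mRNA induction versus DMSO.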

[10] = target: human RAR-related Orphan Receptor gamma (RORg), RORC (gene 6097) (UniProt P51449); experiment: ATG_RORg_TRANS: Attagene TRANS-FACTORIAL HepG2 Assay for human RAR-related Orphan Receptor gamma (RORg) (AID 2283011; active means hit-call score of the fitted dose curve at least 0.9, where 1 is the maximum)
human RAR-related Orphan Receptor gamma (RORg), RORC (gene 6097), sequence (P51449 whole entry, looked up, the tested form may be a part): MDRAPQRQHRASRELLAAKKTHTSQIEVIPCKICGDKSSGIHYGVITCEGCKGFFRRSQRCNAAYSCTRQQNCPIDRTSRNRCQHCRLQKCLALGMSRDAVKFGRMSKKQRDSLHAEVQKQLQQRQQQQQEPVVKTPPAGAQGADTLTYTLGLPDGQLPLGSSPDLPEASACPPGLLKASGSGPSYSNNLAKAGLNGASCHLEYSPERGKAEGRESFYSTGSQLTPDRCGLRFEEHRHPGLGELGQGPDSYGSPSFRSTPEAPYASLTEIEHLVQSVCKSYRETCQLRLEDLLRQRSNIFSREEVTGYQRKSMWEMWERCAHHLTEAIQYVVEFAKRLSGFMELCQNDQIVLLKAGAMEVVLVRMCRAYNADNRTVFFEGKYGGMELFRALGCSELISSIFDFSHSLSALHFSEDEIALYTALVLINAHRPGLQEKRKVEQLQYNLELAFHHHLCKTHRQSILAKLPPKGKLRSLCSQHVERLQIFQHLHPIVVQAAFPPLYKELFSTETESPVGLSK
Procedure, shortened: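 Reporter transcripts from a transfected RORg-GAL4 chimera in HepG2 cells were quantified 24 h after dosing by RT-PCR, 6-FAM labelling, HpaI digestion and capillary electrophoresis; increases over DMSO baseline were fitted.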

[11] = read-out: E-selectin (Homo sapiens) (UniProt P16581); experiment: BSK_3C_Eselectin: BioMAP Diversity Plus: 3C Assay for Eselectin Biomarker Activity (AID 2283015); conditions: primary human endothelial cells (HUVEC); actives raise or lower the signal
Procedure, shortened: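 E-selectin ELISA readout, fitted bidirectionally relative to DMSO, taken 24 h post-dosing in HUVEC cultures of the 3C system. Overt cytotoxicity tracked with sulforhodamine B staining of parallel wells.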

[12] = read-out: Monocyte Chemoattractant Protein-1 (MCP1), CCL2 (gene 6347); experiment: BSK_3C_MCP1: BioMAP Diversity Plus: 3C Assay for Monocyte Chemoattractant Protein-1 (MCP1) Biomarker Activity (AID 2283017); conditions: primary human endothelial cells (HUVEC); actives raise or lower the signal
Procedure, shortened: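 MCP-1 was measured by ELISA 24 h after dosing in primary HUVEC 3C cultures and fitted in both directions relative to DMSO; cytotoxicity was checked by SRB total-protein staining in parallel wells.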

[13] = read-out: Monocyte Chemoattractant Protein-1 (MCP1), CCL2 (gene 6347); experiment: BSK_4H_MCP1: BioMAP Diversity Plus: 4H Assay for Monocyte Chemoattractant Protein-1 (MCP1) Biomarker Activity (AID 2283018); conditions: primary human endothelial cells (HUVEC); actives raise or lower the signal
Procedure, shortened: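 ELISA read-out of MCP-1 from human vascular endothelial primary cells taken at 24 hours after compound exposure. Activity was fitted in both directions relative to DMSO, which served as negative control.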

[14] = read-out: Human Leukocyte Antigen - DR isotype (HLADR), HLA-DRA (gene 3122); experiment: BSK_3C_HLADR: BioMAP Diversity Plus: 3C Assay for Human Leukocyte Antigen - DR isotype (HLADR) Biomarker Activity (AID 2283019); conditions: primary human endothelial cells (HUVEC); actives raise or lower the signal
Procedure, shortened: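 Bidirectional fitting against DMSO was applied to the HLA-DR ELISA signal from human umbilical vein endothelial cells, 24 h post-dose. Cytotoxicity came from parallel SRB total-protein staining; 3C proliferation was counted by SRB at 48 h.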

[15] = read-out: Interleukin-8 (IL8), CXCL8 (gene 3576); experiment: BSK_3C_IL8: BioMAP Diversity Plus: 3C Assay for Interleukin-8 (IL8) Biomarker Activity (AID 2283020); conditions: primary human endothelial cells (HUVEC); actives raise or lower the signal
Procedure, shortened: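 ELISA read-out of IL-8 from human umbilical vein endothelium, measured 24 h after chemical dosing. Activity is expressed relative to DMSO negative control, with both increases and decreases fitted.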

[16] = target: human Peroxisome Proliferator-activated Receptor delta (PPARd), PPARD (gene 5467) (UniProt Q03181); experiment: ATG_PPARd_TRANS: Attagene TRANS-FACTORIAL HepG2 Assay for human Peroxisome Proliferator-activated Receptor delta (PPARd) (AID 2283002; active means hit-call score of the fitted dose curve at least 0.9, where 1 is the maximum)
human Peroxisome Proliferator-activated Receptor delta (PPARd), PPARD (gene 5467), sequence (Q03181 whole entry, looked up): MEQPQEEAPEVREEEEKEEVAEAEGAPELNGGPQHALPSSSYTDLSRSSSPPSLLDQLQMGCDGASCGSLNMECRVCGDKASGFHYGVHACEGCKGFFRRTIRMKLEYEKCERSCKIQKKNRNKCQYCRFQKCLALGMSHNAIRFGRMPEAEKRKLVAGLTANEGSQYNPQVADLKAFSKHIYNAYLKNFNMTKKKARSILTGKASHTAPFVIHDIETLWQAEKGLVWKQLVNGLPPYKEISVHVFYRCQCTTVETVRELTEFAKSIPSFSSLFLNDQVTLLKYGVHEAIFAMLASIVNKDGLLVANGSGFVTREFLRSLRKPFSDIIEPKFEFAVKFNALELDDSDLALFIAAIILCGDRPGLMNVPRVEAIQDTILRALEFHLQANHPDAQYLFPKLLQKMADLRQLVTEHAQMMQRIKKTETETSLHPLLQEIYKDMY
Procedure, shortened: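 Cell-based TRANS reporter: HepG2, transient MRTU transfection, 24 h exposure. Readout = reporter mRNA (RT-PCR/CE, 6-FAM). Gain-of-signal fit vs DMSO control.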

[17] = target: Retinoic acid receptor RXR-alpha (Homo sapiens) (UniProt P19793); experiment: ATG_RXRa_TRANS: Attagene TRANS-FACTORIAL HepG2 Assay for human Retinoid X Receptor alpha (RXRa) (AID 2283012; active means hit-call score of the fitted dose curve at least 0.9, where 1 is the maximum)
Retinoic acid receptor RXR-alpha (Homo sapiens), sequence (P19793 whole entry, looked up, the tested form may be a part): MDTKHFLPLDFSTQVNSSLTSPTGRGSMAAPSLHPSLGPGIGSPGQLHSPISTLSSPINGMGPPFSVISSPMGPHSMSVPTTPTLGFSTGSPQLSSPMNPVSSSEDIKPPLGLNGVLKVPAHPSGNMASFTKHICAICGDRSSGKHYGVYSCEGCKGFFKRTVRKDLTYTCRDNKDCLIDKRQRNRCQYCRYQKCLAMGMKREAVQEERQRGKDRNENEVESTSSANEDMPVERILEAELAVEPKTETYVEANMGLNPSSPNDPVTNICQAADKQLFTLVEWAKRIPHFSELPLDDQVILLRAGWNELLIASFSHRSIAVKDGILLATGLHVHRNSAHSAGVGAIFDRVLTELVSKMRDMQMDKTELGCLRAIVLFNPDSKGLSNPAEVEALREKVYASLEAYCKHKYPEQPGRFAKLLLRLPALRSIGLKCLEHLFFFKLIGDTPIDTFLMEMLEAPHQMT
Procedure, shortened: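 Transient transfection of human HepG2 with multiple GAL4-UAS reporter constructs; 24 h compound exposure; total RNA isolated, reverse-transcribed, PCR-amplified, 6-FAM labelled, HpaI-cut, resolved by capillary electrophoresis. Positive-direction fit versus DMSO.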

[18] = target: human Retinoid X Receptor beta (RXRb), RXRB (gene 6257) (UniProt P28702); experiment: ATG_RXRb_TRANS: Attagene TRANS-FACTORIAL HepG2 Assay for human Retinoid X Receptor beta (RXRb) (AID 2283013; active means hit-call score of the fitted dose curve at least 0.9, where 1 is the maximum)
human Retinoid X Receptor beta (RXRb), RXRB (gene 6257), sequence (P28702 whole entry, looked up, the tested form may be a part): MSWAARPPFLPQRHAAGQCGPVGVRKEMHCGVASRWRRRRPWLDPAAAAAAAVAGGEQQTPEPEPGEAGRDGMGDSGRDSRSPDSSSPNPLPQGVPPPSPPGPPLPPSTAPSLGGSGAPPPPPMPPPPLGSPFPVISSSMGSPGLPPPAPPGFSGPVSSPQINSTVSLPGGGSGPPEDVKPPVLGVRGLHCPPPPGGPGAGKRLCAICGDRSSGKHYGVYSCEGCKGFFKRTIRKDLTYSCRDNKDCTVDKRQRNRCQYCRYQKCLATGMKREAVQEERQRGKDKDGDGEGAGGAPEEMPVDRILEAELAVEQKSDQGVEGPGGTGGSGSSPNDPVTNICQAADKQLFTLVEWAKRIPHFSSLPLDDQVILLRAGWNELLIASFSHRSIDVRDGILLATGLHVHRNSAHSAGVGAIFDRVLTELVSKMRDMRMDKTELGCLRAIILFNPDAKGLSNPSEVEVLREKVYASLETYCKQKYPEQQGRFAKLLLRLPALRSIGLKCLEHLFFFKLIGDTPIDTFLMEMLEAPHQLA
Procedure, shortened: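 Transfect HepG2 with GAL4-UAS multi-reporter constructs (chimeric NR-Gal4, TRANS format); dose compound 24 h; isolate RNA, RT-PCR, FAM primer extension, HpaI digest; quantify by capillary electrophoresis; positive direction vs DMSO.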

[19] = read-out: Interleukin-1 alpha (IL1a), IL1A (gene 3552); experiment: BSK_BE3C_IL1a: BioMAP Diversity Plus: BE3C Assay for Interleukin-1 alpha (IL1a) Biomarker Activity (AID 2283016); conditions: primary human bronchial epithelial cells; actives raise or lower the signal
Procedure, shortened: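 BE3C primary human bronchial epithelium; cpd 24 h; IL-1a by ELISA; bidirectional fit vs DMSO; parallel SRB (0.1% SRB, 10% TCA fix, 560 nm) for cytotoxicity.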

Measured: AC50

E-selectin (Homo sapiens), sequence (P16581 whole entry, looked up): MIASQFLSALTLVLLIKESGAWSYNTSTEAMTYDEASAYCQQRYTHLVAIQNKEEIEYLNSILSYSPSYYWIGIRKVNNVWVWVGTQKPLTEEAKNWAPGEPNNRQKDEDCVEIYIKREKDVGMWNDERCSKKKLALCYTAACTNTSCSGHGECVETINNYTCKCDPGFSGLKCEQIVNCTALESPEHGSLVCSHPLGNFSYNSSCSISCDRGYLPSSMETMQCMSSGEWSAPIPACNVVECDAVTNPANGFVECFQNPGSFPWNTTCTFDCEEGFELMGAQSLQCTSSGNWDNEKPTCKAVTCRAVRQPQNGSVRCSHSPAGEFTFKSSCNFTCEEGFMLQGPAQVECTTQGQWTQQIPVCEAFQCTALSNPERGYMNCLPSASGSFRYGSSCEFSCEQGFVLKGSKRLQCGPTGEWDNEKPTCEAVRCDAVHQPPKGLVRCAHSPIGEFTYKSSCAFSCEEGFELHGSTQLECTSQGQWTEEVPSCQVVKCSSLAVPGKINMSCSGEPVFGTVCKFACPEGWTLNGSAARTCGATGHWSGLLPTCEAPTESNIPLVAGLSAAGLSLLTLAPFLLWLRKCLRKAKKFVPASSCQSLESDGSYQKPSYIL

Cc1[nH]c(=O)n(C(C)(C)C)c(=O)c1Cl
active: [2] 11.7 µM | [14] 13.2 µM
not listed: [16] | [17] | [18] | [19]
inactive: all other assays above

CC(C)N(C(=O)COc1nnc(C(F)(F)F)s1)c1ccc(F)cc1
active: [7] 14.3 µM | [8] 10.7 µM | [13] 22.4 µM
not listed: [4] | [5] | [9] | [10] | [19]
inactive: all other assays above

CCCN(CCC)c1c([N+](=O)[O-])cc(C(F)(F)F)cc1[N+](=O)[O-]
active: [2] 33 µM | [6] 29.1 µM | [8] 10.6 µM | [13] 24.7 µM
not listed: [4] | [5] | [9] | [10] | [16] | [17]
inactive: all other assays above

COC(=O)c1ccccc1S(=O)(=O)NC(=O)N(C)c1nc(C)nc(OC)n1
not listed: [4] | [5] | [9] | [10] | [18]
inactive: all other assays above

Cc1cc(C)nc(NC(=O)NS(=O)(=O)c2ccccc2C(=O)OC2COC2)n1
not listed: [5] | [10] | [16] | [17] | [19]
inactive: all other assays above

CCC(C)(NC(=O)c1cc(Cl)c(C)c(Cl)c1)C(=O)CCl (configuration not stated)
active: [1] 9.51 µM | [2] 9.74 µM | [3] 26.6 µM | [6] 5.47 µM | [7] 0.878 µM | [11] 8.28 µM | [12] 21.1 µM | [13] 13.8 µM | [14] 3.57 µM
inactive: [16] | [4] | [8] | [9] | [10] | [17] | [18] | [15]
